Assay [1] has as its target Lysosomal acid glucosylceramidase (Homo sapiens) (UniProt P04062). Description: Glucocerebrosidase-p2 (AID 348; in the data active = potency below about 10 µM; also: potency is read from the fitted curve at half-maximal effect). The following applies: purified GBA, blue fluorogenic substrate, 40 min. The method in brief: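 Compounds titrated from 0.6 nM upwards against 0.2 nM enzyme in pH 5.9 citric acid/KH2PO4, taurocholate, tween-20; blue fluorogenic substrate 80 uM, 40 min room temperature, stopped and read Ex 365/Em 440 for AC50.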

A short description of assay [2]: AP1 Signaling Pathway (AID 357). Also: % is scaled to controls: 0 for no effect and ±100 for the full control effect. The conditions noted are these: ME-180 AP-1-bla reporter, EGF-induced, beta-lactamase ratio, 5 h; at 7.69 µM (top of the series) unless noted. The method in brief: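 ME-180 cells with beta-lactamase reporter under AP-1 response element, stimulated with EC50 EGF; compounds tested in titration series, 5 h at 37 °C. CCF4 substrate added 2.5 h at room temperature; 460/530 nm emission ratio gave %activity and AC50.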

A short description of assay [3]: NFAT Signaling Pathway (AID 444).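 Also: carbachol stimulus at about its EC50 of 1 µM final; % is scaled to controls: 0 for no effect and ±100 for the full control effect.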 The conditions noted are these: Jurkat NFAT-bla M1, carbachol, beta-lactamase ratio, 5 h; at 7.69 µM (top of the series) unless noted. The method in brief:
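Jurkat cells carrying an NFAT-driven β-lactamase reporter and co-transfected muscarinic M1 receptor were treated with compound plus carbachol (1 uM final, an EC50 level) for 5 h at 37 °C. CCF4 loading followed for 1 h at RT; 460/530 nm ratio gave %activity.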

Assay [4] can be described thus: Stat Signaling Pathway (AID 446).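 Also: ME-180 cervical cancer cells given 40 pM IL-6 alongside compound; SIE-controlled beta-lactamase reporter measured as 460/530 nm FRET emission ratio; % is scaled to controls: 0 for no effect and ±100 for the full control effect.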 The following applies: ME-180 SIE beta-lactamase reporter, IL-6 stimulated, 5 h; at 7.69 µM (top of the series) unless noted. The method in brief: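 Reporter line: ME-180 cervical carcinoma, SIE-beta-lactamase. Treatment: compound with 40 pM IL-6, 5 hrs, 37 C, in low-serum OPTI-MEM with 10 mM HEPES pH 7.3. Detection: 460/530 nm fluorescence.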

For assay [5], the target named is Glucocorticoid receptor (Homo sapiens) (UniProt P04150). The assay can be described thus: GR-GFP Redistribution (AID 450;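 active = compounds whose dose series gives a full or clear partial fitted curve of increased nuclear translocation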; also: potency is read from the fitted curve at half-maximal effect). The following applies: U2OS GR-GFP nuclear translocation, laser cytometry, 2 h.
The target is the same in assay [6]. Description: GR-EFC Redistribution (AID 451; calls by dose curve; also: potency is read from the fitted curve at half-maximal effect). The conditions noted are these: CHO-K1 GR-EFC translocation, beta-gal luminescence, 2 h. The procedure, abridged: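 CHO-K1 cells stably expressing nuclear-localized β-gal enzyme acceptor and GR fused C-terminally to the enzyme donor fragment; ligand-driven nuclear translocation restores β-gal by complementation. Compounds titrated up to 46 uM final, 2 h at 37 °C; luminescence read.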

For assay [7], the target named is Mitogen-activated protein kinase 10 (Mus musculus) (UniProt Q61831). Description: JNK3 AlphaScreen Assay (AID 530).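 Also: kinase came from lysate of stimulated human HepG2 cells; signal reports phosphorylation of biotinylated GST-cJun 1-79 at Ser73 with 10 µM ATP; % is scaled to controls: 0 for no effect and ±100 for the full control effect.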 The following applies: JNK3 lysate, c-Jun phosphorylation; series mostly up to 57.1 µM. The method in brief:
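Inhibitors reduce antibody binding to phosphorylated biotin-cJun, lowering AlphaScreen luminescence. Lysates from HepG2 cells pre-activated by IL-1beta plus TNF-alpha supplied JNK3; compounds were titrated.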

Assay [8] can be described thus: Primary qHTS for small molecule stabilizers of the endoplasmic reticulum resident proteome: Secreted ER Calcium Modulated Protein (SERCaMP) assay (AID 1508630; active = well fitted curve in the direction sought with a large enough effect; an effect the other way counts as inactive or inconclusive; also: % is scaled to controls: 0 for no effect and ±100 for the full control effect). The conditions noted are these: SH-SY5Y GLuc-SERCaMP (Gaussia luciferase released on ER calcium loss) secretion, thapsigargin, luminescence; series mostly up to 38.4 µM. The method in brief:
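GLuc-SERCaMP-expressing SH-SY5Y cells, pretreated 16 h with compound, are challenged with thapsigargin to empty ER calcium stores; after 4 h, coelenterazine is added directly to the medium and luminescence is imaged.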

Assay [9] concerns the target Cytochrome P450 3A4 (Homo sapiens) (UniProt P08684). The assay can be described thus: qHTS Assay for Inhibitors and Substrates of Cytochrome P450 3A4 (AID 884; active = well fitted curve in the direction sought with a large enough effect; an effect the other way counts as inactive or inconclusive; also: potency is read from the fitted curve at half-maximal effect; nearly all actives have a fitted effect of over 50% in size). The following applies: recombinant CYP3A4, Luciferin-PPXE luminescence; series mostly up to 57.1 µM. The method in brief: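 20 nM human CYP3A4 with 25 uM Luciferin-PPXE (at KM) in 200 mM KPO4, preincubated 10 min with compound; NADPH regeneration started a 60 min RT reaction. Luciferin detected by luminescence, normalized to 57 uM ketoconazole as full inhibition.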

Assay [10] shares this target. Description: qHTS Assay for Activators of Cytochrome P450 3A4 (AID 885; active = well fitted curve in the direction sought with a large enough effect; an effect the other way counts as inactive or inconclusive; also: nearly all actives have a fitted effect of over 65% in size). The following applies: recombinant CYP3A4, Luciferin-PPXE luminescence, 60 min; series mostly up to 57.1 µM. The procedure, abridged:
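Signal was normalized against complete inhibition by 57 uM ketoconazole. The reaction used 20nM CYP3A4 with 25uM Luciferin-PPXE, 10-min compound preincubation and a 60-min NADPH-supported step at RT.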

For assay [11], the target named is Ubiquitin carboxyl-terminal hydrolase 1 (Homo sapiens) (UniProt O94782). Description: Inhibitors of USP1/UAF1: Pilot qHTS (AID 504865; active = well fitted curve in the direction sought with a large enough effect; an effect the other way counts as inactive or inconclusive;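 also: rhodamine fluorescence freed from ubiquitin-rhodamine substrate followed over time; top concentration of the series differs between compounds; % is scaled to controls: 0 for no effect and ±100 for the full control effect; nearly all actives have a fitted effect of over 35% in size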). The following applies: purified USP1/UAF1, Ub-rhodamine cleavage fluorescence; series mostly up to 54.9 µM. The procedure, abridged: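 Deubiquitinase activity followed as kinetic rhodamine fluorescence release from 150 nM Ub-Rho. 1 nM USP1/UAF1 with compound, after 15 min room-temperature preincubation, in HEPES pH 7.8 buffer containing TCEP, EDTA, BSA and Tween-20.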

The target of assay [12] is Cytochrome P450 1A2 (Homo sapiens) (UniProt P05177). Description: p450-cyp1a2 (AID 410; calls by dose curve; also: potency is read from the fitted curve at half-maximal effect;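 as to activity change, negative = inhibition: -100% = full effect of reference inhibitor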). The following applies: recombinant CYP1A2, luciferin-ME demethylation, luminescence; series mostly up to 57 µM. The method in brief: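 20nM CYP1A2 with 100uM Luciferin-ME (at Km) in 100mM KPO4; compound preincubated 10 min, NADPH regeneration added, 60 min at room temperature. Luciferin quantified by luminescence after detection reagent; normalized to 57 uM furafylline.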

Assay [13] has as its target 3',5'-cyclic-AMP phosphodiesterase 4B (Homo sapiens) (UniProt Q07343). Description: qHTS Assay for Inhibitors of PDE-IV (AID 607; active = well fitted activation curve with a large enough effect in the main read-out, with a control signal flat, not every such curve was filed as active; also: % of control where 0% means no effect). The conditions noted are these: HEK293 ACTOne CNG channel cells, membrane potential fluorescence; series mostly up to 22.9 µM. The method in brief:
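Cell-based read-out of cAMP via a modified cyclic nucleotide-gated channel and membrane potential dye (535/590 nm) in HEK293 cells expressing PDE4 endogenously. Compounds tested up to 22.9 uM final; 100 uM RO 20-1724 reference.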

Assay [14] is described as follows: qHTS Assay for Identification of Small Molecule Agonists for Hypoxia Response Element Signaling Pathway (AID 914; active = well fitted activation curve with a large enough effect in the signal ratio, with a control signal flat, not every such curve was filed as active; the % refers to the signal ratio; also: potency is read from the fitted curve at half-maximal effect; as to activation: % of control where 0% means no effect). The conditions noted are these: ME-180 (cervical carcinoma) HRE-bla reporter, beta-lactamase ratio, CoCl2, 17 h; activation: stronger effect = higher value. The method in brief:
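Compounds in a titration series were added to ME-180 reporter cells alongside an EC50 level of CoCl2. After 17 hours, beta-lactamase activity was read as the 460nm/530nm emission ratio of CCF4, giving AC50 values.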

Assay [15] can be described thus: Confirmation and Secondary Assay for Modulators of Hemoglobin Beta Chain Splicing at IVS2 705 locus (AID 930; active = well fitted curve in the direction sought with a large enough effect; an effect the other way counts as inactive or inconclusive;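 also: HeLa cells stably expressing the EGFP-705 splicing reporter; GFP fluorescence per well restored by corrected splicing of the IVS2-705 intron in EGFP; % of control where 0% means no effect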). The following applies: HeLa EGFP-705 splicing reporter, GFP fluorescence, 48 h; series mostly up to 38.3 µM. The method in brief:
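Assay measures total GFP intensity per well in HeLa EGFP-705 cells after 2 days with compound; mis-splicing normally truncates EGFP, so fluorescence indicates corrected splicing.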

Values without a mark were called inactive. Inconclusive results are not listed. The source made the active and inactive calls. Unless noted, calls follow the shape of the dose curve; as a rule, active = well fitted curve in either direction with a large enough effect (not every such curve was filed as active); inconclusive = small, poorly fitted or top-dose-only effect, or another doubt; inactive = flat fitted curve, though single readings scatter.

Sequence of Lysosomal acid glucosylceramidase (Homo sapiens) (P04062 whole entry, looked up): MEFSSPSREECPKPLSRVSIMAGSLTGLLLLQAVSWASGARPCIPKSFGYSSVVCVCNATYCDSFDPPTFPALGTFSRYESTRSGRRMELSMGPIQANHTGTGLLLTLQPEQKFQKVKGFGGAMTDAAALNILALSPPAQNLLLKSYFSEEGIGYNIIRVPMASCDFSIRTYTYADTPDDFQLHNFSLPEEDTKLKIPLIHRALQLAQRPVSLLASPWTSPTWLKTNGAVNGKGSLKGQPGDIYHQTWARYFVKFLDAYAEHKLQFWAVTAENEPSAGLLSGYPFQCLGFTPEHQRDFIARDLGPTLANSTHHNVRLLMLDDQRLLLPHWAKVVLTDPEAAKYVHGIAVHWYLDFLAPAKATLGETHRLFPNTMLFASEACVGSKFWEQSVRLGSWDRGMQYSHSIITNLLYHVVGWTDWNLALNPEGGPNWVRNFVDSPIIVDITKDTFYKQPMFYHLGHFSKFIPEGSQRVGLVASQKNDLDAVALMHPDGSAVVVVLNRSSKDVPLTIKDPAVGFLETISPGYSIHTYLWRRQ
Sequence of Cytochrome P450 1A2 (Homo sapiens) (P05177 whole entry, looked up): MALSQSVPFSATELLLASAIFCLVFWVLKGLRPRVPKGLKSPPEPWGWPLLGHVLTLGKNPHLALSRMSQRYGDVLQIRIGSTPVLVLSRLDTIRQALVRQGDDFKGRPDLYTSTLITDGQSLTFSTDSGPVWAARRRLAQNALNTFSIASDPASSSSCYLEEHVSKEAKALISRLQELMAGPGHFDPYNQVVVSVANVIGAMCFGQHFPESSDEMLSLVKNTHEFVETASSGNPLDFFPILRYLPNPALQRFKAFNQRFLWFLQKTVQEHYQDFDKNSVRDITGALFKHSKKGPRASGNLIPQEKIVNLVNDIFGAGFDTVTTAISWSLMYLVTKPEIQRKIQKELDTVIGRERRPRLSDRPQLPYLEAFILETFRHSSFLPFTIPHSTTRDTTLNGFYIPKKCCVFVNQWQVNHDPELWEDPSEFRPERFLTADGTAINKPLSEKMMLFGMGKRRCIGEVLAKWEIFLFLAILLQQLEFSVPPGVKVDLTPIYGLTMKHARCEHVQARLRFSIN
Sequence of Glucocorticoid receptor (Homo sapiens) (P04150 whole entry, looked up, the tested form may be a part): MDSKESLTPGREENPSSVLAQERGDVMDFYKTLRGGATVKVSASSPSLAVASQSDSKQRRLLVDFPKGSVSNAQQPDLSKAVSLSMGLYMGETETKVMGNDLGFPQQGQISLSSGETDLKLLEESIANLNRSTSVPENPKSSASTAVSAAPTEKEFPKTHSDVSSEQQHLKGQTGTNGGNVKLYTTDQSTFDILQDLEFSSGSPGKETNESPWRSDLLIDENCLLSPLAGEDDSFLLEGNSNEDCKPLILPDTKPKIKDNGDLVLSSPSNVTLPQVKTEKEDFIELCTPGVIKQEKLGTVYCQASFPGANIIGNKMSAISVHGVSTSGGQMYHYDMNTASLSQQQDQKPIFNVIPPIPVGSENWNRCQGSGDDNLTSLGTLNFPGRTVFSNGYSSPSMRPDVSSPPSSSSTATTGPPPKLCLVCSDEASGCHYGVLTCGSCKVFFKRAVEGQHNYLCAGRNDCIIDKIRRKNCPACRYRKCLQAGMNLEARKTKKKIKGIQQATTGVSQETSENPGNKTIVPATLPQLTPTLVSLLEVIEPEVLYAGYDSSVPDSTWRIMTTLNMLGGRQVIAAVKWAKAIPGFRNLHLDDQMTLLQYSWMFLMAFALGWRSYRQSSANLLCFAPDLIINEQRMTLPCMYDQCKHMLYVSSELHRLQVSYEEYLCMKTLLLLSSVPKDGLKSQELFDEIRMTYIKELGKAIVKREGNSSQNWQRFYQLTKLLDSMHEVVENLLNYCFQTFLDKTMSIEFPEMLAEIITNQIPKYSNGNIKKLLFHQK
Sequence of 3',5'-cyclic-AMP phosphodiesterase 4B (Homo sapiens) (Q07343 whole entry, looked up): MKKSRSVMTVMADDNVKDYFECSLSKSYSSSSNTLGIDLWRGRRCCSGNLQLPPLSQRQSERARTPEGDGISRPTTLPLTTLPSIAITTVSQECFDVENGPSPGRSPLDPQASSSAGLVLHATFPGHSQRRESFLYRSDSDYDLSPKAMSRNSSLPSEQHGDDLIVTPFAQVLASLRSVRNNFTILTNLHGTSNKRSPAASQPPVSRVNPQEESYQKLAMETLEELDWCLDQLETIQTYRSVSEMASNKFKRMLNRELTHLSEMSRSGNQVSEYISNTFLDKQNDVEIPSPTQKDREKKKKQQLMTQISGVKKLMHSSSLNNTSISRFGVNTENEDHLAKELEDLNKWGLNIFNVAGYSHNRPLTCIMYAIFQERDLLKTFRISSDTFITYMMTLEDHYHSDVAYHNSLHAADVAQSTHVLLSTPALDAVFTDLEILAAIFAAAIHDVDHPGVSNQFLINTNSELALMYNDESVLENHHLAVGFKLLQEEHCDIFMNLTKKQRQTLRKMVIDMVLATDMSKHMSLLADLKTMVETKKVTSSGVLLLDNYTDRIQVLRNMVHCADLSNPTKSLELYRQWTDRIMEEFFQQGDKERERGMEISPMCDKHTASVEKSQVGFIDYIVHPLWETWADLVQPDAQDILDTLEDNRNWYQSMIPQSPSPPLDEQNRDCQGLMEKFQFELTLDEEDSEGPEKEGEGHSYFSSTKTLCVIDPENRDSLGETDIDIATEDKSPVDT
Sequence of Cytochrome P450 3A4 (Homo sapiens) (P08684 whole entry, looked up): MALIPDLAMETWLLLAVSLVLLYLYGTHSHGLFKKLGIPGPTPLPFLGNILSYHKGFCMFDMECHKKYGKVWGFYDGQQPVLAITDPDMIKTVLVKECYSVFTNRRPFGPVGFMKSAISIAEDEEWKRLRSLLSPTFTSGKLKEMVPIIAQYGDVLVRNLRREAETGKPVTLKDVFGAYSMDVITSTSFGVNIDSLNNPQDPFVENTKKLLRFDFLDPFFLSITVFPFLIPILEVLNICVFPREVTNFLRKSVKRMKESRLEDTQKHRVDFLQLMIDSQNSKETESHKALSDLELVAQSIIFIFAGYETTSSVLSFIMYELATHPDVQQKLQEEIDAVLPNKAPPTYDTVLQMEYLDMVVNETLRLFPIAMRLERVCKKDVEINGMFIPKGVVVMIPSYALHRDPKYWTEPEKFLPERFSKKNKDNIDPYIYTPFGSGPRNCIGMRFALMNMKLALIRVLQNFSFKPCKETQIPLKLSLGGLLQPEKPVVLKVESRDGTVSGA
Sequence of Ubiquitin carboxyl-terminal hydrolase 1 (Homo sapiens) (O94782 whole entry, looked up): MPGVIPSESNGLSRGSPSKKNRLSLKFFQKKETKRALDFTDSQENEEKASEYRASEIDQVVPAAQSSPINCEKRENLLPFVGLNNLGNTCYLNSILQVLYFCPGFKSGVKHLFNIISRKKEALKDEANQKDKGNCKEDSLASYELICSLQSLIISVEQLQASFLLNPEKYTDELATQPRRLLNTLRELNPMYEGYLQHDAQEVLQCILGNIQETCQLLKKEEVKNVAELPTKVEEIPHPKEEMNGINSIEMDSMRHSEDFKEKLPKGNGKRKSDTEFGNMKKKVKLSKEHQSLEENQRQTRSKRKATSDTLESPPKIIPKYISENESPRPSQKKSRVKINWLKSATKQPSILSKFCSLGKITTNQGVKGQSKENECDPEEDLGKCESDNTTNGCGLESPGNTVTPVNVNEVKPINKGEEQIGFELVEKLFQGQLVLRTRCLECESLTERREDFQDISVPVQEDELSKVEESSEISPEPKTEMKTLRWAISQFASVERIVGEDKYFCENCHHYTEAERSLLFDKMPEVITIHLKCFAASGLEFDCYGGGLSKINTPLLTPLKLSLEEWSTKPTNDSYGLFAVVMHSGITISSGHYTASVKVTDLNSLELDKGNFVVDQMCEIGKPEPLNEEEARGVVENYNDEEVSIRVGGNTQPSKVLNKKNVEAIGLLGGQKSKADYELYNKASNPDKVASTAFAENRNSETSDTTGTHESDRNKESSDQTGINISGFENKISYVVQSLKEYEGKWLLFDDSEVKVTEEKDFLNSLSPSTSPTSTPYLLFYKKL

Regarding `COc1ccc(Oc2ncc3ncc(=O)n(CCC#N)c3n2)cc1`, the Potency in [1] was greater than 11.4 µM; in assay [5], greater than 9.22 µM; in assay [6] it was greater than 46 µM. Further, the activity change, negative = inhibition in [2] was -11.3%; in [3] it was -5.59%. In addition, the activity, negative = inhibition in assay [4] was -8.02%. The Potency entry in assay [7] is “inactive”. Also, the outcome in assay [8] was inactive.
For `c1ccc2c(NC3CC3)nc(-c3ccoc3)nc2c1`, the Potency in [1] was 3.8 µM (active); in [5], greater than 46 µM; in [6], greater than 46 µM; in [9] it was 3.98 µM (active). Moreover, the activity change, negative = inhibition in assay [2] is 14.4%; in assay [3], -16.4%. Also, in [4], the activity, negative = inhibition is -5.96%. For the same compound, the Potency entry in assay [7], in assay [10] and in assay [11] was “inactive” in each case. The outcome in [8] was inactive.
For the compound `COC(=O)N1CCC2(CCCN(Cc3ccccc3)C2)CC1`, the Potency is greater than 11.4 µM in [1] and greater than 46 µM in assay [6]. Further, in assay [2], the activity change, negative = inhibition is -5.44%. Further, the Potency entry in [12], in [7] and in assay [13] was “inactive” throughout. In assay [4], the activity, negative = inhibition is 2.77%. In assay [14], the activation was 3.12%. The result in assay [8] was inactive.
`O=c1c(-c2ccccc2)nc2cncnc2n1Cc1ccc(F)cc1`: the Potency in assay [1] was greater than 11.4 µM; in assay [5], greater than 9.22 µM; in [6], greater than 46 µM. Also, the activity change, negative = inhibition was -20% in assay [2] and -1.65% in assay [3]. Besides, in assay [4], the activity, negative = inhibition was -6.53%. For the same compound, in assay [7], the Potency entry was “inactive”. The result in assay [8] was inactive.
Regarding `COc1ncc2nc(-c3cc(F)cc(F)c3)c(=O)n(Cc3cccs3)c2n1`, the figures for the Potency in assay [1], in assay [5] and in assay [6] were greater than 11.4 µM, greater than 9.22 µM and greater than 46 µM, respectively. Besides, the activity change, negative = inhibition in [2] was 14.2%; in assay [3], -10.4%. Moreover, the activity, negative = inhibition in [4] is 4.55%. Further, the Potency result in assay [7] and in assay [13] was “inactive” throughout. Besides, the result in assay [8] was inactive.
`CN(C)c1ccc(-c2nc(NC3CCNCC3)c3ccccc3n2)cc1`: the Potency was 7.09 µM (active) in [1], 15.8 µM (active) in assay [12], greater than 46 µM in [5] and greater than 46 µM in assay [6]. For the same compound, the activity change, negative = inhibition in assay [2] was 4.91%. Also, the Potency entry in assay [7], in assay [13] and in assay [10] was “inactive” throughout. Further, the compound was called inactive in [15] and in [8].
On to `O=C(c1cc(C(F)(F)F)cc(C(F)(F)F)c1)N1CCC2(CCCN(Cc3ccncc3)C2)CC1`, for which the values for the Potency in assay [1] and in assay [6] were greater than 11.4 µM and greater than 46 µM, respectively. Moreover, the activity change, negative = inhibition in assay [2] is 7.96%. Moreover, the Potency entry in assay [12], in assay [7], in assay [13] and in assay [10] was “inactive” in each case. Besides, in assay [4], the activity, negative = inhibition was -3.11%. Further, in [8], the result was inactive.
Regarding `Cn1c(=O)c(-c2cccs2)nc2cnc(Oc3ccccc3)nc21`, the Potency was greater than 11.4 µM in assay [1], 7.94 µM (active) in assay [12], greater than 46 µM in assay [6] and 3.16 µM (active) in assay [14]. Besides, the activity change, negative = inhibition in [2] is 12.2%. Moreover, the Potency entry in [13] was “inactive”. Besides, the result in assay [8] was inactive.

The values are drawn from PubChem BioAssay (NCATS).
